# Screens: PubChem, National Center for Advancing Translational Sciences (NCATS)
# IL1B secr inh – qHTS for Inhibitors of Inflammasome Signaling: IL-1-beta AlphaLISA Primary Screen; THP-1 LPS/ATP IL-1B secretion, AlphaLISA, 16 h; stronger effect = lower value; activity change, % at 57.5 µM; 360,000 compounds, 4.7% hits; AID 743279, 2014; in the data active means activity change below about -50%; inconclusive means mostly about -30% to -49%
#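 THP-1 cells pretreated 1 hr with compounds (up to 57.5 uM final), then stimulated with LPS (250 ng/mL final) plus ATP (1.25 mM final); secreted IL-1B measured by AlphaLISA after 16 hr, decreased signal indicating inhibition.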
# TDP1 cell noCPT – qHTS for Inhibitors of human tyrosyl-DNA phosphodiesterase 1 (TDP1): qHTS in cells in absence of CPT. DT40 Tdp1-/- hTDP1 cells, no CPT, ATP luminescence, 48 h. Potency, µM (top dose mostly 46.2 µM), without a hit: top-dose activity change, negative = growth inhibition, usual class: inhibitors. 420,000 compounds, 15% hits. AID 686978, 2013; further: potency means the concentration at half of the fitted maximal effect; nearly all actives have a fitted effect of over 55% in size
#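 Compound effects on proliferation are scored in DT40 Tdp1-/-;hTDP1 cells in the absence of CPT. ATP levels (CellTiter-Glo luminescence) are recorded after a ≥48 hr, 37 °C incubation.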
# TDP1 inh – qHTS Assay for Inhibitors of Tyrosyl-DNA Phosphodiesterase (TDP1); Tyrosyl-DNA phosphodiesterase 1 (Homo sapiens), Q9NUW8; 350,000 compounds, 0.28% hits; recombinant TDP1, AlphaScreen DNA substrate cleavage; AID 485290, 2010; Potency, µM (titrated, usually from 130 µM), for the others: at the top dose activity change, negative = inhibition, actives largely listed as inhibitors; further: potency means the concentration at half of the fitted maximal effect; nearly all actives have a fitted effect of over 40% in size
#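 E. coli-derived human Tdp1, 1 nM final. Cpd preinc 15 min RT; substrate 15 nM final, 5 min RT; AS bead mix 10 ug/ml final, 10 min RT. Signal loss = tyrosine-FITC cleavage. No-enzyme wells = max signal.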
# CtBP-E1A inh – qHTS Assay for Inhibitors of the CtBP/E1A Interaction | CtBP / adenovirus E1A interaction (AlphaScreen) | AlphaScreen GST-E1A/His-CtBP binding, 1536-well; stronger effect = lower value | activity change, % (concentration not given with the values) | 340,000 compounds, 0.49% hits | AID 651724, 2012; in the data active means activity change below about -65%; inconclusive means mostly about -30% to -63%
#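 AlphaScreen with 125 nM GST-E1A and 125 nM His-CtBP (5X stocks) in Tris pH 8.0, 300 mM NaCl, BSA, Tween 20, TCEP. Compounds preincubated 2 h at 37 deg C, then glutathione donor/nickel acceptor beads added for 1 h at 37 deg C in dark.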
# TDP1 cell CPT – qHTS for Inhibitors of human tyrosyl-DNA phosphodiesterase 1 (TDP1): qHTS in cells in presence of CPT; 420,000 compounds, 12% hits; Potency, µM (titrated, usually from 46.2 µM), inactives show at the highest dose activity change, negative = growth inhibition, usual class: inhibitors; chicken DT40 Tdp1-/-;hTDP1 cells + 20 nM CPT, ATP luminescence, 48 h; further: potency means the concentration at half of the fitted maximal effect; nearly all actives have a fitted effect of over 55% in size
#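 Chicken DT40 Tdp1-/- cells complemented with human TDP1, 400 cells/well, exposed to compounds plus 20 nM camptothecin for at least 48 h at 37 C; viability read as ATP content by CellTiter-Glo luminescence.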
# Six1-Eya2 blk – qHTS Assay for Inhibitors of the Six1/Eya2 Interaction; 360,000 compounds, 0.56% hits; AlphaScreen GST-Six1/His-Eya2 binding, biochemical; stronger effect = lower value; activity change, % (no concentration beside the values); Homeobox protein SIX1 (Homo sapiens) + Protein phosphatase EYA2 (Homo sapiens), …; in the data active means activity change below about -65%; inconclusive means mostly about -30% to -63%
#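 Homogeneous AlphaScreen proximity assay pairing GST-Six1 with His-tagged Eya2 (added as 5X mix: 250 nM and 500 nM) in 50 mM Tris pH 8.0, 300 mM NaCl, 1 mM TCEP. Glutathione donor and nickel acceptor beads; 1 h, 37 °C, dark.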
# Numbers without * were called inactive; ? = inconclusive; nt = not tested or not shown; ! = not confirmed by another sample; [ ] = another dose, or the depositor's remark. Hits are enriched below; roughly 18% of the tested compounds scored in any of these assays. Unless noted, the call rests on the fitted dose curve; in most records, active means well fitted curve in the direction sought with a large enough effect; inconclusive means small, poorly fitted or top-dose-only effect, or another doubt; inactive means no such curve, though single readings can be large; an effect the other way counts as inactive or inconclusive. On the % scale 0 is the no-effect control and ±100 the full control effect.
SMILES,IL1B secr inh,TDP1 cell noCPT,TDP1 inh,CtBP-E1A inh,TDP1 cell CPT,Six1-Eya2 blk
O=CNc1ccc(OP(=O)(Oc2ccccc2)Oc2ccccc2)cc1,-20,-26%,2%,-11,-24%,9
C[C@]12CCC(=O)C=C1CC[C@@H]1[C@@H]2CC[C@]2(C)C(=O)CC[C@@H]12,5,18µM*!,9%,7,?,-1
CN(C)c1ccc(/C=C/c2cc[n+](C)c3ccccc23)cc1,-102*,0.23µM*,0%,1,0.41µM*,-2
Nc1ccc(Cl)c(Cl)c1,13,-13%,6%,1,6%,-4
C[C@]12CCC3C(CC[C@H]4CC(O)CC[C@]34C)C1CC/C2=N/NC(=O)c1ccncc1 (some centres undefined),46,23µM*,nt,1,26µM*,-5
COc1cc(C(=O)N2Cc3ccccc3-n3nncc3C2)cc(OC)c1OC,47,-20%,nt,5,-10%,5
COc1ccc(C(=O)C2CCCN(Cc3cnc(C)s3)C2)c(OC)c1 (centres undefined),-64*,8.2µM*,0%,-1,16µM*,-1
COc1cc(/C=C(/C)[N+](=O)[O-])ccc1OCc1ccccc1Cl,-99*,2.9µM*,3%,1,3.3µM*,4
C[S+](CC[C@H](N)C(=O)O)C[C@H]1O[C@@H](n2cnc3c(N)ncnc32)[C@H](O)[C@@H]1O (some centres undefined),-1,?,nt,6,?,5
CC1=C(O)C(=O)C=C2C1=CC=C1[C@]2(C)CC[C@@]2(C)C3C[C@](C)(C(=O)O)CC[C@@]3(C)CC[C@@]12C (some centres undefined),nt,0.82µM*,12%,nt,1µM*,nt
CC12CCC3C(CC=C4CC(O)CCC43C)C1C/C(=C\c1ccccc1F)C2=O (centres undefined),23,23µM*,0%,4,?,-13
C=CCN1C(=O)C2(C(C(=O)OC)=C(N)Oc3c2c(=O)oc2ccccc32)c2ccccc21 (centres undefined),nt,?,2%,nt,?,nt
CC12CC(=O)C3C(CCC4CC(=O)C=CC43C)C1CCC2=O (centres undefined),-93*,?,nt,7,-21%,1
Cc1ccc2c(c1)CC1(CN2C)C(=O)NC(=O)N(c2cc(C)ccc2C)C1=O (centres undefined),19,-16%,4%,1,-15%,-3
CCc1ccc(-n2nc(C)c3c2NC(=O)CSC3c2ccc(C(=O)OC)cc2)cc1 (centres undefined),nt,13µM*,9%,nt,15µM*,nt
CC(=O)C(Sc1ncnc2c1nnn2-c1ccc(F)cc1)C(=O)N(C)C (centres undefined),-30,21µM*,-4%,4,21µM*,-13
Cc1ccc(-n2nc3c(=O)n(CC(=O)NCC(C)c4ccccc4)nc(C)c3c2C)cc1 (centres undefined),nt,?,6%,nt,21µM*,nt
Cc1onc(-c2ccccc2)c1C(=O)Nc1ccc(S(=O)(=O)N2CCCC2)cc1,19,-25%,6%,42,?,7
CCCOC(=O)C1=C(C)CS[C@@H]2[C@H](NC(=O)COc3ccccc3)C(=O)N12,nt,?,nt,nt,20µM*,nt
O=C(NCC(c1cccs1)N1CCOCC1)c1cc([N+](=O)[O-])cc([N+](=O)[O-])c1 (centres undefined),-62*,?,3%,0,-29%,9
C[CH2][Hg][S]c1ccccc1C(=O)O,-112*,0.58µM*,15%,-18,0.41µM*,3
NC(N)=Nc1ccc2[nH]c3c(c2c1)C[C@@]1(O)[C@H]2Cc4ccc(O)c5c4[C@@]1(CCN2CC1CC1)[C@H]3O5,?,4.6µM*,11%,-22,2.3µM*,-7
COc1ccc(-n2nnnc2C(c2ccccc2OC(F)(F)F)N2CCC(n3c(=O)[nH]c4ccccc43)CC2)cc1 (centres undefined),nt,18µM*,nt,-22,21µM*,-8
C[C@@H]1OC(OC2C(OC3CC[C@@]4(C)C5CC=C6C7CC(C)(C)CC[C@@]7(C(=O)O)CCC6(C)C5(C)CCC4[C@]3(C)CO)OCC(O)C2O)C(O)C(O)C1O (some centres undefined),nt,16µM*,5%[56.1 µM],nt,?,nt
CCN(CC)CCO,-1,6%,0%,-3,-1%,-1
SMILES,IL1B secr inh,TDP1 cell noCPT,TDP1 inh,CtBP-E1A inh,TDP1 cell CPT,Six1-Eya2 blk
c1ccc2c(c1)CSc1ccccc1C2C1=NCCN1 (centres undefined),9,?,-2%,3,-14%,3
CCOc1cc(CNCCc2ccccc2F)ccc1OC,-18,?,nt,nt,?,0
O=Cc1cn(Cc2c(F)cccc2Cl)c2ccccc12,-24,?,2%,nt,?,7
Cc1c(C(=O)Nc2ccccc2Cl)oc2ccc(S(=O)(=O)N3CCCCC3)cc12,nt,16µM*,9%,nt,21µM*,nt
CC(C)C[C@H](CN)CC(=O)O,nt,-18%,nt,nt,-17%,nt
CC(C)c1cccc(O)c(=O)c1,0,22µM*,13%,-5,6.5µM*!,-17
COc1ccc(CN2Cc3cc(-c4ccccc4)ccc3-n3nncc3C2)cc1,-28,?,nt,-7,?,-21
O=C(Nc1ccc(Cl)c(Cl)c1)O/N=C/c1ccncc1,-94*,?,2%,-5,?,3
CCN(CC)C(=O)c1ccc(NC(=O)c2ccc3c(c2)NC(=O)CS3)cc1,-4,-1%,0%,0,-5%,3
Nc1ncnc2c1ccn2[C@@H]1O[C@H](CO)[C@@H](O)[C@H]1O,-110*,0.15µM*,4%,6,0.021µM*,4
N#CC1=C(N)Oc2c(c(=O)sc3ccccc23)C1c1cccnc1 (centres undefined),23,8.2µM*,-5%,3,8.2µM*,-4
CCCCCCn1c(N)c(C(=O)NCCN2CCOCC2)c2nc3ccccc3nc21,-73*,?,4%,23,21µM*,20
